Data: PubChem BioAssay
Results filed as inconclusive are left out. Active and inactive are the calls of the source.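 The calls were made as follows, unless noted: active = normalized viability below 100% at a tested concentration; inactive = the rest.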

What was measured:
[1] = viability loss in pontine glioma line – cell-based, SU-DIPG-XXV, MIPE5.0, CellTiter-Glo, qHTS, dose response (AID 1347065; cut-off not given, nearly all actives have AC50 up to about 26 µM;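 also: cells exposed to compound for 48 hours before ATP readout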); conditions: CellTiter-Glo ATP luminescence
[2] = viability loss in pontine glioma line – cell-based, SU-DIPG-XIII, MIPE5.0, CellTiter-Glo, qHTS, dose response (AID 1347064; cut-off not given, nearly all actives have AC50 up to about 23 µM;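 as to AC50: cells exposed to compound for 48 hours before the viability read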); conditions: CellTiter-Glo ATP luminescence
[3] = growth inhibition of DIPG cells – cell-based, MIPE5.0 library, qHTS (AID 1347068; cut-off not given, nearly all actives have IC50 up to about 30 µM); conditions: SU-DIPG-XXV viability
[4] = JHH-DIPG-1 glioma cell viability, MIPE5.0 library, CellTiter-Glo luminescence, qHTS (AID 1347067; cut-off not given, nearly all actives have AC50 up to about 26 µM;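 also: cells exposed to compound for 48 hours before readout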); conditions: JHH-DIPG-1 glioma viability, CellTiter-Glo ATP luminescence
[5] = P. berghei load reduction in hepatocytes – cell-based, HepG2, luciferase luminescence, HepG2 viability, primary screen (AID 624349; in the data active = parasite load remaining mostly below about 12%, no sharp cut-off; inactive = mostly above about 10%;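 also: 100% = mean of DMSO negative control wells on the same plate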); conditions: P. berghei liver stage in HepG2, luciferase luminescence, concentration not given here; parasite load remaining: stronger effect = lower value; viability: measured here: HepG2 viability without parasites
[6] = viability loss with induced miR-34 in A549 – imaging, A549 dox-inducible miR-34, nuclei and caspase counts, primary screen (AID 1347080;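 active = compounds whose cell count with miR-34 switched on is under 0.7 times the count with it off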); conditions: A549 miR-34 inducible, Hoechst nuclei count, 48 h
[7] = compounds altering HSF1 focus formation in cells – imaging, Selleck Cancer Library (AID 1347162; in the data active = plate-normalised HSF1 focus index below about 0.46); conditions: human cells, HSF1 nuclear foci imaging, at 10 µM; SSMD: measured here: HSF1 foci SSMD mean; cell count: measured here: cell number; plate-normalised HSF1 focus index: stronger effect = lower value
[8] = MELAS cybrid and Rieske KO viability enhancers – cell-based, MELAS cybrids, Rieske KO mouse fibroblasts, CellTiter-Glo, primary screen (AID 1508586;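 active = mean z-score across replicates of 1.96 or higher in either the MELAS or the Rieske mutant cell line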;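 also: z relative to plate mean and SD of compound and empty wells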); conditions: low glucose
[9] = drug combination growth inhibition, ovarian cancer – cell-based, oncology-focused library, rucaparib conditional, profiling panel (AID 1508598); conditions: patient-derived ovarian cancer cells, CellTiter-Glo viability, 144 h, stronger effect = lower value
[10] = growth inhibition of DIPG cells – cell-based, MIPE4.0 library, CellTiter-Glo luminescence, qHTS (AID 1347066; cut-off not given, nearly all actives have AC50 up to about 30 µM;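 also: cells exposed to compound for 48 hours before readout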); conditions: SU-DIPG-VI viability, CellTiter-Glo ATP luminescence
[11] = stronger effect = lower value, cell number ratio, induced over uninduced
[12] = measured here: relative caspase fold change +Dox/-Dox
[13] = measured here: total cells with miR-34 induction, stronger effect = lower value
[14] = measured here: total cells without miR-34 induction
[15] = MELAS cybrid survival, CellTiter-Glo 48 h, stronger effect = higher value
[16] = Rieske KO mouse fibroblast survival, CellTiter-Glo 72 h

C[C@@H]1C[C@H](N)C[C@H](c2ccncc2NC(=O)c2ccc(F)c(-c3c(F)cccc3F)n2)C1
AC50 [1]: 9.34 µM (active)

O=C(c1c(F)ccc(NS(=O)(=O)N2CC[C@@H](F)C2)c1F)c1c[nH]c2ncc(-c3cnc(C4CC4)nc3)cc12
AC50 [1]: 10.5 µM (active)

C[C@@H](Nc1ncnc2[nH]c(-c3ccc(O)cc3)cc12)c1ccccc1
outcome [2]: inactive | outcome [3]: inactive

Cc1nn(C)c2c1C(c1ccc(C(F)(F)F)cc1)C(C#N)=C(N)O2 (stereo not drawn)
outcome [2]: inactive | outcome [3]: inactive

Nc1nc(OC(c2ccc(-c3cccc(F)c3)cc2)C(F)(F)F)cc(-c2ccc(C[C@@H](N)C(=O)O)cc2)n1 (stereo partly drawn)
AC50 [1]: 23.5 µM (active)

N#Cc1ccc(Cn2cncc2CN2CCN(c3cccc(Cl)c3)C(=O)C2)cc1
AC50 [1]: 9.34 µM (active)

O=C1CSC(=O)N1C(CCc1ccncc1)COc1ccc(-c2cccc([N+](=O)[O-])c2)cc1 (stereo not drawn)
AC50 [1]: 18.6 µM (active) | AC50 [4]: 18.6 µM (active)

CN(C)CCCOc1ccc(-c2ccc3ncc4c(c3c2)n(C2CCOCC2)c(=O)n4C)cn1
AC50 [1]: 5.74 µM (active) | outcome [4]: inactive

COc1ccc2nc3n[nH]c(C)c3c(NCCOCCO)c2c1
parasite load remaining [5]: 46.1% (inactive) | viability [5]: 90.1% | outcome [2]: inactive | outcome [4]: inactive

CC1(N)CCN(c2cnc(-c3cccc(Cl)c3Cl)c(N)n2)CC1
outcome [2]: inactive | outcome [4]: inactive | outcome [3]: inactive

O=c1c(-n2ccnn2)c[nH]n1-c1cc(N2CCOCC2)ncn1
AC50 [1]: 20.9 µM (active) | outcome [4]: inactive

Cn1ncc2cc(-c3cnc(N)c(Cl)c3N3CCC4(CCNC4=O)CC3)ccc21
AC50 [1]: 20.9 µM (active) | outcome [4]: inactive

NCCCC[C@H](NC(=O)[C@@H](NC(=O)[C@H](Cc1c[nH]c2ccccc12)NC(=O)[C@H](CCCCN)NC(=O)[C@H](CCCCN)NC(=O)[C@H](Cc1c[nH]c2ccccc12)NC(=O)[C@H](Cc1c[nH]c2ccccc12)NC(=O)[C@H](CCCCN)NC(=O)[C@@H](N)CCCCN)C(c1ccccc1)c1ccccc1)C(N)=O
AC50 [1]: 20.9 µM (active)

CN(Cc1ccccc1)C(=O)c1ccc(S(=O)(=O)Nc2ccccc2)cc1
outcome [2]: inactive | outcome [4]: inactive | outcome [3]: inactive

COC(=O)/C=C/C(=O)N(O)CCCCNCc1ccc(COC(=O)Nc2cccc3ccccc23)cc1
AC50 [1]: 20.9 µM (active) | AC50 [4]: 18.6 µM (active)

O=C(NCCCNc1nc(Nc2cccc(CN3CCOCC3)c2)ncc1C1CC1)C1CCC1
AC50 [1]: 7.42 µM (active)

CCc1cc(Nc2nccc(-c3c(-c4ccc(OC)c(C(=O)Nc5c(F)cccc5F)c4)nc4ccccn34)n2)c(OC)cc1N1CCC(N2CCN(S(C)(=O)=O)CC2)CC1
AC50 [2]: 5.25 µM (active) | outcome [3]: inactive | fold change [6, 11]: 0.946 (inactive) | fold change [6, 12]: 1.23 | cell count [6, 13]: 6190 | cell count [6, 14]: 6540 | SSMD [7]: 2.41 | cell count [7]: 6760 | plate-normalised HSF1 focus index [7]: 1.12 (inactive) | z-score [8, 15]: 0.319 (inactive) | z-score [8, 16]: 0.793 | viability ([9]; at 0.000305 µM, OCI-C5x cells, with rucaparib 10 µM, 100% = cells with rucaparib alone): 118% (inactive) | viability ([9]; at 0.000305 µM, OCI-C5x cells, without rucaparib): 127% (inactive) | viability ([9]; at 0.000305 µM, OCI-P5x cells, with rucaparib 20 µM, 100% = cells with rucaparib alone): 97.3% (active) | viability ([9]; at 0.000305 µM, OCI-P5x cells, without rucaparib): 105% (inactive) | viability ([9]; at 0.00122 µM, OCI-C5x cells, with rucaparib 10 µM, 100% = cells with rucaparib alone): 112% (inactive) | viability ([9]; at 0.00122 µM, OCI-C5x cells, without rucaparib): 120% (inactive) | viability ([9]; at 0.00122 µM, OCI-P5x cells, with rucaparib 20 µM, 100% = cells with rucaparib alone): 99.8% (active) | viability ([9]; at 0.00122 µM, OCI-P5x cells, without rucaparib): 104% (inactive) | viability ([9]; at 0.00488 µM, OCI-C5x cells, with rucaparib 10 µM, 100% = cells with rucaparib alone): 116% (inactive) | viability ([9]; at 0.00488 µM, OCI-C5x cells, without rucaparib): 121% (inactive) | viability ([9]; at 0.00488 µM, OCI-P5x cells, with rucaparib 20 µM, 100% = cells with rucaparib alone): 98.3% (active) | viability ([9]; at 0.00488 µM, OCI-P5x cells, without rucaparib): 98.5% (active) | viability ([9]; at 0.0195 µM, OCI-C5x cells, with rucaparib 10 µM, 100% = cells with rucaparib alone): 112% (inactive) | viability ([9]; at 0.0195 µM, OCI-C5x cells, without rucaparib): 119% (inactive) | viability ([9]; at 0.0195 µM, OCI-P5x cells, with rucaparib 20 µM, 100% = cells with rucaparib alone): 102% (inactive) | viability ([9]; at 0.0195 µM, OCI-P5x cells, without rucaparib): 103% (inactive) | viability ([9]; at 0.0781 µM, OCI-C5x cells, with rucaparib 10 µM, 100% = cells with rucaparib alone): 122% (inactive) | viability ([9]; at 0.0781 µM, OCI-C5x cells, without rucaparib): 132% (inactive) | viability ([9]; at 0.0781 µM, OCI-P5x cells, with rucaparib 20 µM, 100% = cells with rucaparib alone): 93.1% (active) | viability ([9]; at 0.0781 µM, OCI-P5x cells, without rucaparib): 100% (inactive) | viability ([9]; at 0.313 µM, OCI-C5x cells, with rucaparib 10 µM, 100% = cells with rucaparib alone): 174% (inactive) | viability ([9]; at 0.313 µM, OCI-C5x cells, without rucaparib): 152% (inactive) | viability ([9]; at 0.313 µM, OCI-P5x cells, with rucaparib 20 µM, 100% = cells with rucaparib alone): 103% (inactive) | viability ([9]; at 0.313 µM, OCI-P5x cells, without rucaparib): 103% (inactive) | viability ([9]; at 1.25 µM, OCI-C5x cells, with rucaparib 10 µM, 100% = cells with rucaparib alone): 178% (inactive) | viability ([9]; at 1.25 µM, OCI-C5x cells, without rucaparib): 174% (inactive) | viability ([9]; at 1.25 µM, OCI-P5x cells, with rucaparib 20 µM, 100% = cells with rucaparib alone): 97.9% (active) | viability ([9]; at 1.25 µM, OCI-P5x cells, without rucaparib): 88.3% (active) | viability ([9]; at 5 µM, OCI-C5x cells, with rucaparib 10 µM, 100% = cells with rucaparib alone): 176% (inactive) | viability ([9]; at 5 µM, OCI-C5x cells, without rucaparib): 196% (inactive) | viability ([9]; at 5 µM, OCI-P5x cells, with rucaparib 20 µM, 100% = cells with rucaparib alone): 92.9% (active) | viability ([9]; at 5 µM, OCI-P5x cells, without rucaparib): 90.5% (active)

Cc1ccc(C(=O)Nc2ccc(Oc3cc4cnn(C)c4cc3-c3cn[nH]c3)c(F)c2)c(=O)n1-c1ccc(F)cc1
AC50 [1]: 4.68 µM (active)

CC1(C)CC[C@]2(C(=O)O)CC[C@]3(C)C(=CC[C@@H]4[C@@]5(C)C[C@@H](O)[C@H](O)C(C)(C)[C@@H]5CC[C@]43C)[C@@H]2C1
AC50 [1]: 20.9 µM (active)

CC1=C2C[C@H]3[C@@H](CC[C@@H]4C[C@H](NS(C)(=O)=O)CC[C@@]43C)[C@@H]2CC[C@@]2(C1)O[C@@H]1C[C@H](C)CN[C@H]1[C@H]2C
AC50 [1]: 20.9 µM (active)

Cc1cc(C)c2c(c1)[C@@H](N(Cc1cc(C(F)(F)F)cc(C(F)(F)F)c1)c1nnn(C)n1)CCCN2CC1CCC(C(=O)O)CC1 (stereo partly drawn)
AC50 [2]: 20.9 µM (active) | outcome [3]: inactive | fold change [6, 11]: 0.938 (inactive) | fold change [6, 12]: 0.636 | cell count [6, 13]: 6920 | cell count [6, 14]: 7380 | z-score [8, 15]: -0.009 (inactive) | z-score [8, 16]: -0.0411

OCCOc1ccc(/C(=C(/CCCl)c2ccccc2)c2ccccc2)cc1
outcome [2]: inactive | outcome [3]: inactive

NC(=O)c1cnc2[nH]ccc2c1NC1C2CC3C[C@H]1CC(O)(C3)C2 (stereo partly drawn)
AC50 [1]: 9.34 µM (active)

C#Cc1cccc(Nc2ncnc3cc4c(cc23)OCCOCCOCCO4)c1
outcome [2]: inactive | fold change [6, 11]: 1.01 (inactive) | fold change [6, 12]: 0.44 | cell count [6, 13]: 7300 | cell count [6, 14]: 7200 | z-score [8, 15]: 0.219 (inactive) | z-score [8, 16]: 0.164

Cc1cc(/C=c2/sc3nc4ccccc4n3c2=O)c(C)n1-c1ccccc1
AC50 [1]: 20.9 µM (active) | outcome [10]: inactive | outcome [4]: inactive | outcome [3]: inactive | SSMD [7]: 3.08 | cell count [7]: 7030 | plate-normalised HSF1 focus index [7]: 1.18 (inactive)

Cc1ccc(Nc2nnc(Cc3ccncc3)c3ccccc23)cc1Br
AC50 [1]: 14.8 µM (active) | AC50 [4]: 18.6 µM (active)
